Assay outcomes deposited in PubChem by several laboratories.
Shown are actives, neighbours in structure and some others; about 3% of the full set was active somewhere.
PAFAH2 FP inh: PAFAH2 (human) inhibition. recombinant PAFAH2, FP-rhodamine activity probe, fluorescence polarization. inhibition, % at 3.39 µM. actives 0.99% (n = 340,000);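 active = inhibition above the mean over all tested compounds plus 3 SD, cut at about 30% in these data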;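 also: inhibitors block probe labeling of enzyme so polarization drops; 0% = enzyme with DMSO and 100% = wells lacking PAFAH2 protein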
ATG4B inhibitor: ATG4B (human) cysteine protease inhibition. ATG4B cleavage of LC3-PLA2, NBD-HPC fluorescence, 1 h. inhibition, % at 8.33 µM. actives 0.51% (n = 340,000); in the data active = inhibition above about 40%
PAFAH1B2 FP inh: inhibitors of human PAFAH1B2. actives 1.2% (n = 340,000). recombinant PAFAH1B2, FP-rhodamine activity probe, fluorescence polarization. P68402. inhibition, % at 3.39 µM;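 active = inhibition above the mean of all tested compounds plus 3 SD, cut at about 24% in these data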;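 also: 0% = enzyme with DMSO and 100% = wells lacking PAFAH1B2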
DAGLB inh: diacylglycerol lipase beta (human) inhibition. inhibition, % at 5.17 µM. actives 0.059% (n = 340,000). HEK293T DAGLB membrane lysate, EnzChek fluorogenic substrate; in the data active = inhibition above about 34%;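 also: 0% = enzyme with vehicle and 100% = wells lacking enzyme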
PAFAH1B3 FP inh: inhibitors of human PAFAH1B3 | Q15102 | recombinant PAFAH1B3, FP-rhodamine probe, fluorescence polarization | inhibition, % at 3.39 µM | actives 0.28% (n = 340,000) | AID 492972;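 active = inhibition above the screen-wide average of all tested compounds plus 3 SD, cut at about 25% in these data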;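 also: 0% = enzyme with DMSO only and 100% = wells lacking PAFAH1B3 protein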
pPAFAH inh: inhibitors of human plasma PAF acetylhydrolase (pPAFAH); actives 1.5% (n = 330,000); inhibition, % at 3.39 µM; recombinant pPAFAH, FP-rhodamine probe fluorescence polarization; Q13093;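 active = inhibition above the mean inhibition across the screen plus 3 SD, cut at about 25% in these data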;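 also: inhibitors block binding of the rhodamine activity-based probe so polarization drops; 0% = enzyme with DMSO and 100% = wells lacking pPAFAH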
* hit, by the source's call; . = not tested or not shown.

SMILES	PAFAH2 FP inh	ATG4B inhibitor	PAFAH1B2 FP inh	DAGLB inh	PAFAH1B3 FP inh	pPAFAH inh
Nc1ccc(-c2c3ccc(=O)cc-3oc3cc(O)ccc23)cc1C(=O)O	12	-124	14	-268	19	19
CC(C)(C)N1C(=O)c2ccc(C(=O)Nc3ccc(O)cc3)cc2C1=O	7	-11	1	-2	0	9
O=C(Cc1cccc(C(F)(F)F)c1)NCc1ccc(Cl)cc1	-2	2	5	-4	7	-1
COc1ccc(NC(=O)COC(=O)c2ccc(O)cc2)c([N+](=O)[O-])c1	49*	-8	0	1	6	28*
CC(=O)Nc1ccc(NS(=O)(=O)c2ccc(-c3cnc(C4CC4)o3)cc2)cc1	4	-3	3	-3	9	3
CCNc1nc(Oc2ccc(OC)cc2)cc(C(F)(F)F)n1	7	6	-2	-10	8	33*
CCC(=O)NC(c1ccc(C)cc1)c1cc([N+](=O)[O-])c2cccnc2c1O (stereo not drawn)	9	12	2	25	7	32*
COc1cc(/C=N\NC(=O)c2ccc(-c3ccccc3)cc2)cc(Br)c1O	1	11	5	-4	9	20
Oc1[nH]c(=S)sc1/C=C1\C(c2ccccc2)=Nc2ccccc21	25	99*	14	18	-2	20
O=C(COC(=O)c1ccc([N+](=O)[O-])cc1)NC1CCCC1	6	5	-3	3	8	14
Cc1cc(C)n(-c2ccnc3cc(Cl)ccc23)n1	-2	8	3	0	5	4
O=C(c1cccc(NS(=O)(=O)c2ccc(Br)cc2)c1)N1CCN(c2ccccc2O)CC1	-10	3	25*	4	-1	.
COc1ccc(S(=O)(=O)N2c3ccc(F)cc3CCC2C)cc1 (stereo not drawn)	-11	-7	27*	-4	11	0
O=Cc1cn(CCC(=O)O)nc1-c1cccc(Br)c1	2	4	2	2	9	6
Cc1ccc(C)c(N2CCN(c3ncccc3[N+](=O)[O-])CC2)c1	2	15	4	-4	6	28*
CC(Sc1nc2c(cc1C#N)CCCCC2)C(=O)O (stereo not drawn)	.	4	.	.	.	-1
Cc1cccc(NS(=O)(=O)c2cccc(C(=O)N3CCCC3)c2)c1	-2	-7	2	-1	0	27*
O=C(CCNC(=O)c1ccc(Cl)cc1)NCc1cccc(C(F)(F)F)c1	2	8	25*	1	3	19
O=[N+]([O-])c1ccc(/C=N/Nc2nc(NCc3ccccc3)nc(N3CCOCC3)n2)cc1	6	-9	7	0	0	-1
O=C(COC(=O)c1ccccc1Cl)NC1CCCCCC1	79*	-1	5	-2	6	31*
COC(=O)[C@]1(C)N[C@H](c2ccc(-c3ccc(Cl)c(Cl)c3)c(OC)c2)[C@@H]2C(=O)N(C)C(=O)[C@@H]21	0	-5	1	-2	1	30*
Cc1cc(C)c(OCC(=O)OCC(=O)NC2CCCCCCC2)c(C)c1	-4	6	-4	-11	-3	18
CC12CC3CC(C)(C1)CC(C(=O)NC1=NCCS1)(C3)C2	-2	-2	28*	0	5	0
CCN(CC)c1ccc(NC(=O)CSc2nc(C3CC3)nc3ccccc23)cc1C	7	3	4	-9	7	31*
Cc1ccc(NC(=O)CC(=O)c2ccc([N+](=O)[O-])cc2)cc1S(=O)(=O)Nc1cccc(Cl)c1	19	30	27*	8	24	-15
SMILES	PAFAH2 FP inh	ATG4B inhibitor	PAFAH1B2 FP inh	DAGLB inh	PAFAH1B3 FP inh	pPAFAH inh
Cc1cccc(NS(=O)(=O)c2csc(C(N)=O)c2)c1C	-3	4	-6	-1	2	27*
Cc1nn2c3c(cnc2c1-c1ccccc1)C(=O)CCC3	-4	2	3	0	8	-5
COC(=O)c1c(NS(=O)(=O)c2ccc3ccccc3c2)sc2c1CCCC2	7	27	3	5	4	16
CC1CCCC(NC(=O)c2cccc(S(=O)(=O)N3CCN(c4ccccc4)CC3)c2)C1C (stereo not drawn)	-1	3	-4	-2	4	3
CC(=O)NC(c1ccc(C)cc1)c1cc([N+](=O)[O-])c2cccnc2c1O (stereo not drawn)	9	-10	5	22	4	28*
CCn1c(=O)c2c(n3cnnc13)-c1ccccc1CC21CCCCC1	0	-7	26*	-2	7	4
Cc1nc2ccc(C(=O)OCc3nnc(-c4ccc(Br)cc4)o3)cc2nc1C	13	-8	8	-2	-1	0
O=C(Nc1ccc(S(=O)(=O)Nc2nccs2)cc1)c1cccc(F)c1	-2	-2	4	4	-1	0
N#Cc1cccc(NC(=O)CSc2n[nH]c(=O)[nH]c2=O)c1	1	-5	6	0	-3	2
CC(=O)C[C@@H](O)CC(=O)[C@H]1OC(=O)CCCCCc2ccccc21	0	.	7	-3	13	5
Cc1ccccc1C(=O)N1CCC(C(=O)NCCc2ccc(S(N)(=O)=O)cc2)CC1	-11	-2	5	-1	2	-1
CCOc1ccc(N2CC(O)=C(c3ccccc3)C2=N)cc1	2	-11	0	1	1	5
COc1cc(S(=O)(=O)Nc2cccc(C)c2)ccc1NC(=O)c1cccnc1	-7	-2	-2	3	-2	30*
S=C(Nc1ccc(Cl)c(Cl)c1)NC1CCN(Cc2ccccc2)CC1	-18	24	2	-6	-7	-16
COc1ccc2ccc3c(c2c1)N=CC1(O3)N(C)c2ccccc2C1(C)C (stereo not drawn)	5	0	1	4	14	33*
CCCC(CCC)c1nc2ccncc2[nH]1	4	12	0	0	8	-2
O=S(=O)(c1ccc(Cl)cc1)N1CCN(Cc2ccncc2)CC1	1	-15	24*	-1	6	-1
Cc1nn(Cc2ccccc2Cl)c2sc(C(=O)NC(C)(C)C)cc12	3	16	5	-2	1	-7
O=C(NCCCN1CCCC1=O)c1cc(NS(=O)(=O)c2ccc(F)cc2)cc(NS(=O)(=O)c2ccc(F)cc2)c1	13	3	15	4	10	34*
CCOC(=O)Cn1c(=O)oc2cc(S(=O)(=O)Nc3cc(OCC)ccc3OCC)ccc21	5	-7	-1	-3	0	8
O=C(N/N=C/c1c(O)ccc2ccccc12)Nc1ccccc1	.	-10	.	.	.	27*
CCCn1c(/C=C/c2ccco2)nc2ccccc21	18	4	7	2	8	25*
CCOc1ccccc1N1CCN(C(=O)c2ccc(S(=O)(=O)Nc3ccccc3)cc2)CC1	-6	-9	-1	1	12	27*
